Screening results deposited in PubChem by National Center for Advancing Translational Sciences (NCATS).
IL2 activator – qHTS of IL-2 Activators; AID 652025, 2013; IL-2 activation reporter assay, cell-based qHTS; stimulated with anti-CD3/CD4/CD28 beads; in transgenic mouse T cells; actives 0.065% (n = 360,000); activation, % (series mostly up to about 46 µM); in the data active = activation above about 50%; inconclusive = mostly about 30% to 49%
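EGFP and DsRed fluorescence is measured by plate cytometry in unstimulated transgenic mouse T cells exposed to compound for 60 minutes, then stimulated 18 hours at 37 degrees C with anti-CD3/anti-CD4 beads plus anti-CD28.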
TCR activator – Activators of T cell receptors: qHTS campaign; Potency, µM (highest dose often 9.22 µM), usual class: activators; AID 504894, 2011; 330,000 tested, under 10 active; primary human leukocytes, anti-CD3, IL-2 HTRF, 48 h
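Primary human leukocytes incubated 48 hr with anti-CD3 beads plus compound, without co-stimulation. Secreted IL-2 measured by HTRF (europium cryptate/d2 anti-IL-2 pair, 320 nm excitation, 665 nm emission).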
Mito fusion act – qHTS Assay for Small Molecule Inhibitors of Mitochondrial Division or Activators of Mitochondrial Fusion; S. cerevisiae fusion-defective mutant growth rescue, CellTiterGlo 48 h; Potency, µM (top dose mostly 46.1 µM), usual class: activators; actives 0.23% (n = 320,000); note: nearly all actives have a fitted effect of over 45% in size
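S. cerevisiae fusion-defective temperature-sensitive mutants (e.g. fzo1-1, mgm1-5) grown 48 h at 37C in YPEG (ethanol/glycerol non-fermentable) medium with 23 nl compound per well; growth rescue read as CellTiterGlo luminescence.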
BRCA1 expr act – qHTS Assay to Identify Small Molecule Activators of BRCA1 Expression | Potency, µM (doses to about 46.1 µM), hits mostly activators | MCF7-BRCA1-FFLuc reporter, luminescence, 48 h; response scale: scaled: vehicle 0%, 10 µM genistein 100% | AID 624202, 2012 | actives 1.1% (n = 380,000); note: nearly all actives have a fitted effect of over 80% in size
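MCF7 cells carrying a BRCA1-firefly luciferase reporter (2000 cells/well, phenol-red free MEM) were attached for 2 h at 37 °C, then given compounds for 48 h. Luminescence was read 15 min after luciferase reagent; activity normalized to genistein (10 microM) and DMSO.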
PTHR1 agonist – qHTS for PTHR1 Agonists: Primary Screen; Parathyroid hormone/parathyroid hormone-related peptide receptor (Homo sapiens), Q03431; HEK293 GP2 PTHR1 cells, GloSensor cAMP luminescence, 1 h; Potency, µM (doses to about 115 µM), actives largely listed as activators; actives 0.075% (n = 410,000); AID 743266, 2014; note: nearly all actives have a fitted effect of over 55% in size
Target sequence (Q03431 whole entry, looked up): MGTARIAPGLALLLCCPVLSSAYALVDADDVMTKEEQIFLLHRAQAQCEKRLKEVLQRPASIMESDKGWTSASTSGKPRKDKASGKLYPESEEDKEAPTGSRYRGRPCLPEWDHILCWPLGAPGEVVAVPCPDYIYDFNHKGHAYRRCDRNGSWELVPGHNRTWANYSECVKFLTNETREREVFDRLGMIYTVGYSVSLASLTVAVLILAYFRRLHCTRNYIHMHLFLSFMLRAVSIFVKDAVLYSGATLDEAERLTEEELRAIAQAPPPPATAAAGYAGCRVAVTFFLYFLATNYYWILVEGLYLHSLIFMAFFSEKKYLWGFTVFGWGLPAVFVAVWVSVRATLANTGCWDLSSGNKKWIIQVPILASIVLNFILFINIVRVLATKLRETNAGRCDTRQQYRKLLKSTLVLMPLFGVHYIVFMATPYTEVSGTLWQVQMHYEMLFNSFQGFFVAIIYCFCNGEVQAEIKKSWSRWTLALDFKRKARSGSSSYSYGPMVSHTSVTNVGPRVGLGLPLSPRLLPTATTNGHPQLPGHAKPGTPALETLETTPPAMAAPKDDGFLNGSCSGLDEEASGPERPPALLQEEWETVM
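HEK-293-derived GP2 cells expressing PTHR1 and a GloSensor cAMP reporter, 3,000/well, plated overnight, given luciferin plus IBMX (each 0.5 mM as added) for 1 h at 37 °C, then compound for 1 h at 37 °C. Luminescence was read after 15 min at room temperature.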
BCR signal inh – qHTS Assay to Find Inhibitors of Chronic Active B-Cell Receptor Signaling; ABC-DLBCL IkBa-CBG/CBR reporter, luminescence ratio, 4 h; Potency, µM (series often up to 46.1 µM), actives largely listed as inhibitors; actives 0.05% (n = 340,000); AID 493014, 2011; active = well fitted inhibition curve with a large enough effect in the signal ratio, with a control signal flat, not every such curve was filed as active; inconclusive = small, poorly fitted or top-dose-only effect, or effect the other way, or a change in a side signal; the % refers to the signal ratio
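TMD8 human ABC-DLBCL cells with doxycycline-inducible IκBα–green luciferase fusion and unfused red luciferase, in 0.5% FBS medium; compounds up to 46 uM, 4 h at 37C. Green/red luminescence ratio, filter-overlap corrected, fitted to concentration-response curves.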
Large screens that a line does not name were inactive. A selection: hits, their analogues and other compounds. The true share with any hit is near 1.3%. Unless noted, calls come from the whole dose curve; as a rule, active = well fitted curve in the direction sought with a large enough effect; inconclusive = small, poorly fitted or top-dose-only effect, or another doubt; inactive = no such curve, though single readings can be large; an effect the other way counts as inactive or inconclusive.

COC(=O)[C@]12CCCCC=C1N(Cc1ccc3c(c1)OCO3)C(=O)[C@H](CC(=O)NCc1ccc(OC)c(OC)c1)C2	none (no result: TCR activator, Mito fusion act, BRCA1 expr act, BCR signal inh)
CCN(CC)C(=O)c1ccc(COc2ccccc2Br)o1	BRCA1 expr act 7.1µM
Cc1ccc2c(c1)c(=O)c1ccccc1n2CCCC(=O)Nc1ccc(C)c(F)c1	none (no result: IL2 activator, TCR activator, Mito fusion act, BRCA1 expr act, BCR signal inh)
N/C(Cc1cccs1)=N\OC(=O)COc1ccc(Cl)cc1Cl	BRCA1 expr act 11.2µM, BCR signal inh inconclusive
NC(=Nc1ccccc1)NC(=O)c1nc(Cl)c(N)nc1N	Mito fusion act inconclusive, BRCA1 expr act 5.6µM (no result: BCR signal inh)
O=C(CSc1nnc2sc3ccccc3n12)c1ccco1	BRCA1 expr act 12.6µM, BCR signal inh inconclusive (no result: TCR activator)
Cc1ccc(C(=O)c2cc([N+](=O)[O-])ccc2N2CCCCC2)cc1	BCR signal inh 23µM
CC(=O)c1ccc(OCc2cc(C(=O)N3CC[C@@H]4CCCC[C@H]4C3)no2)cc1	BRCA1 expr act 3.2µM
COc1cc(OC)cc(C(=O)Nc2nnc(NC(=S)Nc3ccccc3)s2)c1	none
CC1Cc2cc(S(=O)(=O)N3CCCC(C(=O)N4CCCCC4)C3)ccc2N1C(=O)C1CC1 (stereo not drawn)	Mito fusion act 0.32µM
O=c1c2ccccc2c(C=Nc2ccccc2O)c(O)n1-c1nccs1	IL2 activator 64, BCR signal inh inconclusive
Fc1ccc(CN2CC[C@H]3C=CCc4cccc(c43)C2)cc1	none
Cc1ccccc1NC(=O)CSc1nc(-c2ccc(F)cc2)nc2c1Cc1ccccc1O2	none (no result: IL2 activator, TCR activator, Mito fusion act, BRCA1 expr act, BCR signal inh)
COc1ccc(Cl)cc1N(C)c1nc(N2CCN(S(=O)(=O)c3ccc(C)cc3)CC2)c2ccccc2n1	none (no result: IL2 activator, TCR activator, Mito fusion act, PTHR1 agonist, BCR signal inh)
OCCC1CN(Cc2ccc3cccc(F)c3n2)CCN1Cc1ccccc1 (stereo not drawn)	none
CN(C(=O)COC(=O)c1ccccc1NCCO)C1CCS(=O)(=O)C1 (stereo not drawn)	none
Cc1cnc2c(C)ccc(C)c2c1/C=C/c1ccc(N(C)C)cc1	none (no result: IL2 activator, TCR activator, Mito fusion act, PTHR1 agonist, BCR signal inh)
COc1ccc(CNC(=O)Nc2cccc(Cl)c2)cc1	BRCA1 expr act 7.1µM
CCc1ccc(NCc2cc3ccc(OC)cc3n(CC(=O)Nc3ccccc3OC)c2=O)cc1	none (no result: IL2 activator, TCR activator, Mito fusion act, BCR signal inh)
O=C(CCN1C(=O)/C(=C/C=C/c2ccccc2)SC1=S)Nc1cccnc1	IL2 activator 69, BCR signal inh inconclusive
O=C1c2ccccc2NC(c2ccccc2OCc2ccccc2)N1Cc1ccco1 (stereo not drawn)	none (no result: IL2 activator, TCR activator, Mito fusion act, PTHR1 agonist, BCR signal inh)
COc1cccc(C(=O)Nc2nnc(-c3ccccc3)s2)c1OC	BRCA1 expr act 1.8µM, BCR signal inh inconclusive
COc1cccc(/C=N/Nc2snc(SC)c2C#N)c1O	Mito fusion act 5µM, BCR signal inh inconclusive
COc1ccc(C)c2sc(=NC(=O)c3ccc(C(C)=O)cc3)n(C)c12	BRCA1 expr act 0.79µM, BCR signal inh inconclusive
Cc1ccc(NC(=O)C2CCN(S(=O)(=O)c3cccc4nonc34)CC2)c(Cl)c1	none (no result: IL2 activator, TCR activator, Mito fusion act, BCR signal inh)
O=C(/C=C/c1cccs1)NCc1ccccc1	BRCA1 expr act 14.1µM, BCR signal inh inconclusive
CCCCCc1nn2cc(-c3ccccc3)nc2s1	none (no result: IL2 activator, TCR activator, Mito fusion act, BCR signal inh)
CC(O)(c1ccccc1)c1nc(-c2cccc(C(=O)O)c2)cs1 (stereo not drawn)	BRCA1 expr act 10µM (no result: TCR activator, Mito fusion act, BCR signal inh)
COc1ccc(-n2cnc3cc(C(=O)NC4CCCCCC4)ccc32)cc1	none (no result: IL2 activator, TCR activator, Mito fusion act, BRCA1 expr act)
Cc1ccc(SCCN2CCC(C(C)(C)C)CCC2=O)cc1 (stereo not drawn)	BRCA1 expr act inconclusive
CC1CCCC(NC(=O)c2n[nH]c(=O)c3ccccc23)C1C (stereo not drawn)	BRCA1 expr act 11µM, BCR signal inh inconclusive
CC(=O)N1N=C(c2ccc(Cl)cc2)OC1c1ccc(C(C)C)cc1 (stereo not drawn)	none
C/C(N)=C(/C#N)C(=O)CSc1nnc(Nc2c(C)cccc2C)s1	none
Cc1cc(S(=O)(=O)Nc2cccnc2)c(C)s1	none
CCCCCc1nc(-c2nonc2N)no1	none
O=C(CCNC(=O)c1ccccc1Cl)Nc1nc2ccccc2s1	BRCA1 expr act 11µM, BCR signal inh inconclusive
COC(=O)c1sc(NC(=O)COc2ccc(C)cc2)nc1C	BCR signal inh inconclusive
COc1ccc2nc(SCC(=O)C(C)(C)C)[nH]c2c1	BRCA1 expr act 7.9µM, BCR signal inh inconclusive
Cc1ccc2c(CN3CCC(C)CC3)cc(=O)oc2c1	BRCA1 expr act 3.2µM, BCR signal inh inconclusive
O=C(Nc1ccc(Cl)cc1)OCc1cncs1	BRCA1 expr act 11µM, BCR signal inh inconclusive
c1cnc(N2CCN(c3nc4ccccc4n4cnnc34)CC2)nc1	none
Cc1ccc(-c2nnc(SCC(=O)NC3CCCC3)n2N)cc1	none (no result: Mito fusion act)
O=C(CSc1cn(Cc2ccccc2)c2ccccc12)Nc1nccs1	BRCA1 expr act 11µM, BCR signal inh inconclusive
COc1ccc(C(=O)CSc2nccn2C)cc1	BRCA1 expr act 8.9µM, BCR signal inh inconclusive
CCOc1ccc(C2C=C(c3ccccc3)Nc3nnnn32)cc1 (stereo not drawn)	BRCA1 expr act 7.1µM
Cc1cnc2c(C)cccc2c1/C=C/c1ccc(N(C)C)cc1	none (no result: IL2 activator, TCR activator, Mito fusion act, PTHR1 agonist, BCR signal inh)
C[N+](C)(C)c1ccc(/C=C/c2ccnc3ccccc23)cc1	none (no result: IL2 activator, TCR activator, Mito fusion act, PTHR1 agonist, BCR signal inh)
C=CCOc1ccc(/C=N/Nc2ccccn2)cc1OC	BRCA1 expr act 5µM
